# A selection: hits, their analogues and other compounds. The true share with any hit is near 11%.
# HP1b binding inh – blocks HP1-beta chromodomain binding to methylated histone tails | AID 540317 | 390,000 tested, 0.56% active | P83916 | AlphaScreen HP1-beta / biotin-H3K9me3 peptide binding | Potency, µM (top dose mostly 114 µM), for the others: at the top dose activity change, negative = inhibition, hits mostly inhibitors; note: nearly all actives have a fitted effect of over 70% in size
# Target sequence (P83916 whole entry, looked up): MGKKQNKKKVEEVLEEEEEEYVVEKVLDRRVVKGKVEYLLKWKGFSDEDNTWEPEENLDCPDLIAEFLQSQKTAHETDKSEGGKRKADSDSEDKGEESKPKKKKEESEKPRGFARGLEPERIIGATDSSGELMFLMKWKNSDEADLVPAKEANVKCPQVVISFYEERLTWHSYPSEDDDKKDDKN
#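 AlphaScreen: HP1-beta (50 nM) preformed 30 min with biotin-H3(1-18)K9me3 peptide (50 nM) in PBS pH 7.4, 0.01% Tween-20. Compound added for 30 min at RT, then streptavidin donor/nickel chelate acceptor beads (10 ug/mL) for 30 min.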
# G9a inh – blocks human histone lysine methyltransferase G9a; Potency, µM (highest dose often 102 µM), for the others: at the highest dose activity, negative = inhibition, usual class: inhibitors; 350,000 tested, 8.8% active; G9a H3K9 monomethylation, AlphaScreen, 2 h; note: % is set by controls: 0 for no effect and ±100 for the full control effect; nearly all actives have a fitted effect of over 75% in size
# Target sequence (Q96KQ7 913-1193 limits assumed): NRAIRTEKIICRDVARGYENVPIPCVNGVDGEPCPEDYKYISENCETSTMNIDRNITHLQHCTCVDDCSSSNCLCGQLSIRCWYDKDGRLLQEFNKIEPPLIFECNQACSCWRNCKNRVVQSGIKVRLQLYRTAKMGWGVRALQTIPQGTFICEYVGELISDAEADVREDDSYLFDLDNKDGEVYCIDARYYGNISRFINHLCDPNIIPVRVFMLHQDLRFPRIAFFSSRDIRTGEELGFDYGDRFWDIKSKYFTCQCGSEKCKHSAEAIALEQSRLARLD
#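 Enzyme 20 nM + cpd, 15 min RT; add b-H3K9 pep 500 nM / SAM 20 uM; 2 h RT; anti-H3K9me1 Ab 0.5 ug/mL + SA donor / anti-rabbit acceptor beads 20 ug/mL each, 10 min; AlphaScreen read.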
# L3MBTL1 inh – blocks human L3MBTL1; 230,000 tested, 0.66% active; Potency, µM (titrated, usually from 57.1 µM), inactives show at the top dose activity, negative = inhibition, usual class: inhibitors; AlphaScreen L3MBTL1–H3K9me1 peptide binding; note: % is set by controls: 0 for no effect and ±100 for the full control effect; nearly all actives have a fitted effect of over 60% in size
#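 Displacement of a biotinylated histone H3(1-15) peptide monomethylated at Lys9 (75 nM) from L3MBTL1 (50 nM) was measured by AlphaScreen after a 30 min room-temperature compound incubation; cefsulodin titration served as intraplate control.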
# JMJD2A Tudor inh – inhibitors of human JMJD2A Tudor domain. O75164. AlphaScreen JMJD2A-Tudor / H3K4me3 peptide binding. Potency, µM (doses to about 114 µM), for the others: at the top dose activity change, negative = inhibition, actives largely listed as inhibitors. 390,000 tested, 4.4% active. AID 504339; note: % is set by controls: 0 for no effect and ±100 for the full control effect; nearly all actives have a fitted effect of over 50% in size
# BAZ2B inh – inhibitors of human BAZ2B bromodomain. Q9UIF8. AlphaScreen BAZ2B-H3K14Ac peptide displacement. Potency, µM (highest dose often 114 µM), inactives show top-dose activity change, negative = inhibition, usual class: inhibitors. 360,000 tested, 4.4% active. AID 504333; note: % is set by controls: 0 for no effect and ±100 for the full control effect; nearly all actives have a fitted effect of over 60% in size
#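 Multi-concentration screen (max 110 uM) measuring displacement of acetylated histone H3 peptide from BAZ2B by AlphaScreen, using 50 nM protein, 50 nM peptide and 10 ug/mL streptavidin donor plus Ni-chelate acceptor beads.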
# Numbers without * were called inactive; ? = inconclusive; nt = not tested or not shown; ! = not confirmed by another sample; [ ] = another dose, or the depositor's remark. Calls come from the whole dose curve; as a rule, active = well fitted inhibition curve with a large enough effect; inconclusive = small, poorly fitted or top-dose-only effect; inactive = no such curve, though single readings can be large or run the other way. Potency is the fitted concentration of half-maximal effect.
SMILES,HP1b binding inh,G9a inh,L3MBTL1 inh,JMJD2A Tudor inh,BAZ2B inh
CC1=C(C(=O)Nc2ccc(Cl)cc2)C(C(C)C)n2nc(SCc3ccc(Cl)cc3)nc2N1 (stereo not given),8.4%,-20.1%[59 µM],nt,-12.3%,-0.8%
CC(C)c1ccc(NC(=O)CSC2=Nc3ccccc3C3=NC(CCC(=O)NCc4cccs4)C(=O)N23)cc1 (stereo not given),42.7%,10.2%[59 µM],nt,-17.3%,-5.5%
Cc1[nH]c2ccccc2c1C(=O)C(=O)NC1CC(=O)N(c2ccc(F)cc2)C1 (stereo not given),15.6%,50.1µM*,-5.2%,-11.7%,-37.6%
Cn1cnnc1Sc1ccc(C(=O)OCC(=O)Nc2cc(Cl)cc(Cl)c2)cc1[N+](=O)[O-],-8.9%,15.8µM*,-16.1%,?,-38.6%
O=[N+]([O-])/C(C(Cl)=C(Cl)Cl)=C(/NC1CC1)Sc1ccccc1,30.8%,39.8µM*,nt,?,-23.6%
Cc1ccc(S(=O)(=O)N2CCN(c3nc(-c4ccco4)nc4ccccc34)CC2)cc1,nt,nt,nt,-23.1%,nt
Cc1cc2c(s1)c1cnn(Cc3cccc(Cl)c3)c(=O)c1n2C,nt,nt,nt,-32.2%,nt
CCC[C@@H](NS(=O)(=O)c1ccc(C)cc1)C(=O)Oc1ccc2c3c(c(=O)oc2c1)CCC3,18.1%,?,3.8%,-9.3%,2.4%
CCCCC(c1nnnn1C1CCCC1)N1CCN(C(=O)c2ccco2)CC1 (stereo not given),17.0%,-47.6%[12.7 µM],nt,-17.4%,79.4µM*
CCOC(=O)c1[nH]c2c(c1Cc1ccccc1)C(=O)CC(c1ccccc1)C2 (stereo not given),16.3%,-3.4%[59 µM],nt,-2.4%,-7.2%
COc1cccc(CCNC(=O)c2ccc(Cn3c(SCc4ccccc4)nc4cccnc43)cc2)c1,34.8%,?,nt,-13.5%,-10.0%
CCOC(=O)c1c(NC(=O)CSc2cn(CCNC(=O)c3ccc(OC)c(OC)c3)c3ccccc23)sc2c1CCC2,7.4%,2.1%[59 µM],nt,-33.2%,-29.6%
COc1ccc(-c2c(C)nn(Cc3ccccc3)c2N)cc1,9.4%,44.7µM*,2.5%,-29.1%,-35.1%
CN(C)CCC(=O)c1ccc(F)cc1,33.3%,?,3.8%,-12.5%[11.4 µM],-1.2%
O=[N+]([O-])c1ccc(/C=N/Nc2ccnc3cc(Cl)ccc23)o1,31.6µM*,39.8µM*,nt,39.8µM*,28.2µM*
O=C(O)CCCCCNc1nc(=S)[nH]c2ccccc12,5.1%,?,31.3%,22.4µM*,?
CCOCCCNC(=S)N1CCN(c2nc(-c3ccccc3)cs2)CC1,-12.0%,?,-2.2%,?,50.1µM*
OC(CN1CCCCC1)Cn1c2ccccc2c2ccccc21 (stereo not given),43.5%,31.3%,nt,5.7%,15.1%
NS(=O)(=O)c1ccc(NC(=S)NC(=O)c2ccc(Br)o2)cc1,-17.1%,?,-1.0%,-25.6%[11.4 µM],-17.2%
COc1ccc(Cl)cc1NC(=O)CN(C)C(=O)c1ccc(N2CCCCCC2)c([N+](=O)[O-])c1,?,22.4µM*,-14.1%,?,?
CCOc1ccc2nc(N3CCCC(C(=O)Nc4ccc(OC)c(Cl)c4)C3)sc2c1 (stereo not given),45.4%,5.8%[59 µM],nt,-1.5%,1.3%
CSc1ccccc1NC(=O)CN(C)C(=O)Cn1c(=O)oc2ccccc21,-5.2%,50.1µM*,1.8%,-7.9%,11.3%
CN(Cc1ccccc1)c1nc2c(S(=O)(=O)c3ccccc3)nnn2c2ccsc12,49.9%,-15.1%[59 µM],nt,-9.9%,-10.1%
O=C1c2cccc(O)c2C(=O)c2c(O)cc(CO)cc21,19.8%,nt,nt,-19.0%,nt
O=C(O)C(=O)Nc1nc(-c2ccc3c(c2)OCCO3)cs1,13.3%[57 µM],31.6µM*,nt,-22.4%,?
SMILES,HP1b binding inh,G9a inh,L3MBTL1 inh,JMJD2A Tudor inh,BAZ2B inh
CCc1cccc(NC(=O)CN2Cc3ccccc3C2=O)c1,20.5%,13.3%[59 µM],nt,4.3%,-0.5%
O=C(c1ccsc1)N1CCCC(N2CCOCC2)C1 (stereo not given),33.6%,-23.1%,nt,-6.2%,3.4%
COCCCNCCOc1ccc(C(C)(C)c2ccccc2)cc1,8.9%,20µM*,8.7%,17.8µM*,?
Clc1ccc(/C=N/N2CCN(Cc3ccccc3)CC2)cc1,?,50.1µM*,-21.2%,56.2µM*,44.7µM*
COc1cc(OC)cc(C(=O)NC2CC(C)(C)NC(C)(C)C2)c1,29.7%,nt,56.8%,-11.9%,-4.7%
Cc1ccc(Nc2nc(=O)c3cccnc3s2)cc1,30.4%,-9.5%[59 µM],1.6%,-8.6%,-0.4%
CCc1nnc(NC(=O)C2Cc3ccccc3CN2S(=O)(=O)c2ccc(C)cc2)s1 (stereo not given),0.1%,39.8µM*,-2.9%,?,?
O=C(Nc1nnc(SCc2ccc(F)cc2)s1)C1Cc2ccccc2CN1C(=O)c1ccco1 (stereo not given),28.1%,?,-16.9%,-33.6%,-27.8%[57.1 µM]
CCc1c(C#N)c(=O)[nH]c(=O)n1-c1ccccc1,24.1%,nt,nt,-6.3%,nt
CCN(CC)CCOc1ccccc1OC,?,22.4µM*!,nt,1.26µM*,-35.0%
COC(=O)C1=C(N)Oc2cc(N(C)C)ccc2C1c1ccccc1OC (stereo not given),?,31.6µM*,?,50.1µM*,39.8µM*
CCOC(=O)N1CCC(c2[nH][nH]c(=O)c2C)CC1,33.0%,39.8µM*,nt,-18.9%,1.1%
CC(=O)c1ccc(N2CCN(S(=O)(=O)c3ccc4c(c3)CC(C)N4C(=O)C3CCC3)CC2)cc1 (stereo not given),21.9%,0.5%[59 µM],nt,3.0%,0.8%
CC(=O)N1CCN(C(=O)CC2OC(=O)c3ccccc32)CC1 (stereo not given),-13.1%,39.8µM*,-6.5%,-26.2%,?
N#Cc1c(-c2ccc(F)cc2)cc(-c2cccs2)nc1SCC(=O)O,102.4%,15.9%,nt,-23.8%,-34.6%
N=c1ncn(Cc2ccccc2)c2nc(SCCOc3ccccc3)[nH]c12,29.6%,79.4µM*,5.2%,-0.7%,-3.8%
CCOc1ccccc1NC(=O)N1CCN(S(=O)(=O)c2ccc3c(ccn3C)c2)CC1,45.9%,8.3%[59 µM],nt,-6.6%,-3.2%
NC(=S)N/N=C/c1ccc(-c2cc(Cl)cc(Cl)c2)o1,9.1%,12.6µM*,nt,-34.7%,-33.4%
Cc1ccc(N2CC(C(=O)Nc3nnc(SCCC4OCCO4)s3)CC2=O)cc1C (stereo not given),26.4%,-10.2%[12.7 µM],nt,-14.4%,-8.6%

# Screens deposited in PubChem by National Center for Advancing Translational Sciences (NCATS).
